Assay results taken from PubChem BioAssay AID686978 (National Center for Advancing Translational Sciences (NCATS), 2013).
Among all 420,000 compounds or so, about 64,000 (15%) were called active. Not shown: some 27% with an inconclusive outcome. The call rests on the fitted dose curve; in most records, active means well fitted inhibition curve with a large enough effect; inconclusive means small, poorly fitted or top-dose-only effect; inactive means flat fitted curve, though single readings scatter. Not all results are given here.

Assay: qHTS for Inhibitors of human tyrosyl-DNA phosphodiesterase 1 (TDP1): qHTS in cells in absence of CPT; further: nearly all actives have a fitted effect of over 55% in size
Settings: DT40 Tdp1-/- hTDP1 cells, no CPT, ATP luminescence, 48 h; activity change, negative = growth inhibition: at 46.2 µM (top of the series)
In short: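 Readout: luminescence from CellTiter-Glo after 30 min in the dark at RT. Cells: DT40 Tdp1-/- with stable hTDP1, 400/well. Exposure: compounds alone, ≥48 hr, 37 °C.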
On the % scale 0 is the no-effect control and ±100 the full control effect; potency means the concentration at half of the fitted maximal effect.

Row | Compound | activity change, negative = growth inhibition | Potency
1 | CN1C(=O)/C(=C\c2ccc(-c3ccccc3)o2)SC1=S | -28.6% (inactive) | 
2 | Cc1cccc(-n2ncc(C#N)c2-n2cccc2)c1 | -15.3% (inactive) | 
3 | COc1ccccc1-c1ccnc(-n2ncc(C(=O)NCCCN3CCOCC3)c2C)n1 | -3.07% (inactive) | 
4 | COC(=O)Nc1ncc(CN2C(=O)c3ccccc3C2=O)s1 | -5.56% (inactive) | 
5 | N#C/C=C/N1CCN(Cc2ccc3c(c2)OCO3)CC1 | -14.4% (inactive) | 
6 | Cc1ccc(Cl)cc1NC(=O)C1CCCN(c2cnccn2)C1 (stereo unspecified) | -14.8% (inactive) | 
7 | COc1ccc(S(=O)(=O)N2CCC(C(=O)NCc3ccco3)CC2)cc1C | -21.2% (inactive) | 
8 | CN(C(=O)CN1C(=O)NC(C)(CCc2ccccc2)C1=O)c1ccccc1 (stereo unspecified) | -13% (inactive) | 
9 | Nc1cc(=O)c2[nH]cnc2[nH]1 | 3.63% (inactive) | 
10 | O=S1(=O)CCN(C2CCCCCCCCCCC2)CC1 |  | 20.6 µM (active)
11 | O=C(CN1C(=O)/C(=C\c2ccc(C(F)(F)F)cc2)Sc2ccccc21)NCc1ccco1 |  | 13 µM (active)
12 | N#CCCn1ncc2ccccc21 | -13.1% (inactive) | 
13 | Nc1cccc2c1C(=O)N(Cc1nnc(-c3ccccc3Br)o1)C2=O | -15.5% (inactive) | 
14 | C=CCNc1nc(C)nc(OC)n1 | 7.1% (inactive) | 
15 | CCOc1ccc2[nH]c3nc(SCC(=O)NC4CCCC4)nnc3c2c1 |  | 6.51 µM (active)
16 | CC1(C(=O)NCc2ccc3c(c2)OCO3)CCN1CCc1ccccc1 (stereo unspecified) | -29.9% (inactive) | 
17 | CC1Cn2c(nnc2-c2cccs2)S1 (stereo unspecified) | -6.14% (inactive) | 
18 | COc1ccc(OCCn2ccnc2C)cc1 | 13.3% (inactive) | 
19 | Cc1cc(=O)oc(C)c1C(=O)Nc1cnc2ccccc2c1 | -21.1% (inactive) | 
20 | CC(C)Cc1ccc(C(C)C(=N)N)cc1 (stereo unspecified) |  | 6.51 µM (active)
21 | COc1cccc(S(=O)(=O)NCc2ccc(C(=O)NCc3ccccn3)cc2)c1 |  | 0.92 µM (active)
22 | CCCCn1nnnc1C(c1ccccc1)N1CCN(c2ccccc2OC)CC1 (stereo unspecified) |  | 20.6 µM (active)

Row | Compound | activity change, negative = growth inhibition | Potency
23 | COc1ccc(-c2nnc(SCC(=O)Nc3cccnc3Cl)n2C)cc1 | 0.301% (inactive) | 
24 | CSc1ncnc2sc(C)c(C)c12 | -11.7% (inactive) | 
25 | COCc1nnc(NC(=O)c2ccc3c(c2)OCO3)s1 | -3.94% (inactive) | 
26 | Cc1ccc(CN(C)C[C@@H]2OCc3cnnn3CCCC(=O)N([C@@H](C)CO)C[C@H]2C)cc1 | -26.1% (inactive) | 
27 | Cc1ccc(N2C(=O)CN=C2Nc2nc(C)cc(C)n2)cc1 | -11.4% (inactive) | 
28 | COc1cc(-c2nnc(NC(=O)CS(=O)(=O)c3ccc(Cl)cc3)o2)cc(OC)c1OC | 4.37% (inactive) | 
29 | CCOC(=O)N1CCC(Nc2c(NCCCN3CCN(c4ccc(OC)cc4)CC3)c(=O)c2=O)CC1 | 6.14% (inactive) | 
30 | CCCc1nc2ccccc2c(C(=O)OCc2nnc(-c3cc(OC)c(OC)c(OC)c3)o2)c1CC |  | 23.1 µM (active)
31 | O=C(Nc1ccccc1)c1ccco1 | 13.4% (inactive) | 
32 | COc1cccc(C2CC(c3ccccc3)=NN2S(=O)(=O)c2ccccc2)c1OC (stereo unspecified) |  | 25.9 µM (active)
33 | C=CCNC(=S)NNC(=O)c1cc(Cl)ccc1OC | 3.87% (inactive) | 
34 | CN(Cc1ccccc1)C(=O)CCc1ccccc1 | -27.6% (inactive) | 
35 | Cc1noc(C)c1-c1nc(Nc2ccccc2)c2ccccc2n1 | 0.567% (inactive) | 
36 | O=C(c1cnccn1)N1CCC2(CCCN(Cc3ccccc3)C2)CC1 | -1.1% (inactive) | 
37 | Cc1ccc(N2CC(NC(=O)Cc3cccs3)CC2=O)cc1 (stereo unspecified) | -1.33% (inactive) | 
38 | C=C(C)CNc1cc(S(=O)(=O)N2CCOCC2)ccc1Oc1ccccc1 |  | 20.6 µM (active)
39 | CN(CC(=O)NCCN1CCOCC1)S(=O)(=O)c1ccc(F)cc1 | 5.76% (inactive) | 
40 | COc1ccccc1CNC(=O)CS(=O)(=O)c1cccc2nsnc12 |  | inactive
41 | CCCOc1ccc(Cc2c(O)nc(N)[nH]c2=O)cc1C | -1.45% (inactive) | 
42 | CC(NC(=O)c1ccc(Cl)cc1)C(=O)N1CCCCC1 (stereo unspecified) | -9.8% (inactive) | 
43 | Cc1cc(/C=C2\SC(=Nc3ccc(N4CCOCC4)cc3)N(C)C2=O)c(C)n1-c1cccnc1 | -20.8% (inactive) | 
44 | Cc1nc(SCC(=O)NC2CCCC2)[nH]c(=O)c1C | -0.993% (inactive) | 

Row | Compound | activity change, negative = growth inhibition | Potency
45 | Oc1ccccc1-c1nc2ccc(Cl)cn2c1Nc1ccc2c(c1)OCCO2 |  | 23.1 µM (active)
46 | CCOc1ccc(S(=O)(=O)n2ccnc2)c2ccccc12 | 0.648% (inactive) | 
47 | CC1CSc2nnc(CCc3ccccc3)n21 (stereo unspecified) | -11.6% (inactive) | 
48 | Cc1cccc(NC(=O)CSc2nc3c(oc4ccccc43)c(=O)n2-c2ccc(F)cc2)c1 | -29.1% (inactive) | 
49 | COC(=O)c1cc(NC(=O)CCS(=O)(=O)c2cc(Br)cc3c2N(C(=O)C2CC2)CC3)cc(C(=O)OC)c1 | -14.6% (inactive) | 
50 | N#CC(=C1CCCC1)c1nc(-c2ccc(Cl)cc2)cs1 | -27.4% (inactive) | 
51 | O=C(CCN1C(=O)[C@@H]2Cc3ccccc3CN2C1=O)NCc1ccccc1 | 9.34% (inactive) | 
52 | Cc1cc(C)c2nc(-c3cccnc3)cc(C(=O)Nc3ccc(S(=O)(=O)Nc4onc(C)c4C)cc3)c2c1 | -22.7% (inactive) | 
53 | O=C(NC1CCCC1)C(=O)c1c[nH]c2ccccc12 | 2.79% (inactive) | 
54 | CC(=O)Nc1ccc(NC(=S)NC(=O)c2ccc([N+](=O)[O-])c(C)c2)cc1 | -9.77% (inactive) | 
55 | O=C(NC1CCN(Cc2ccccc2)CC1)c1cc(Br)c(Br)[nH]1 |  | 16.4 µM (active)
56 | COc1ccc(S(=O)(=O)N2CCN(c3ccc(F)cc3)CC2)cc1-c1noc(C)n1 | -14.4% (inactive) | 
57 | CCCc1cc(=O)oc2c(C)c(OCC(=O)N3CCC(C(=O)O)CC3)ccc12 | -2.38% (inactive) | 
58 | O=C(N/N=C/c1ccc([N+](=O)[O-])o1)c1cccc(S(=O)(=O)N2CCOCC2)c1 |  | 18.4 µM (active)
59 | CCOc1ccc(NC(=S)N2CCC(N(C)CC3CCCO3)CC2)cc1 (stereo unspecified) | 1.02% (inactive) | 
60 | CCN(CC)CC1(O)CCN(C(=O)c2ccc(Cl)c(Cl)c2)CC1 | 5.55% (inactive) | 
61 | Cc1cc2nnc(SCC(=O)N3CCN(c4ccccc4)CC3)n2c(N)n1 | -5.96% (inactive) | 
62 | C[C@@H](NC(=O)[C@@H]1Cc2ccccc2CN1)C(=O)NC1CCCC1 | 4.68% (inactive) | 
63 | C=C1CCN([C@@H](Cc2ccccc2)C(=O)N2CCOCC2)S(=O)(=O)c2ccccc21 | -13.4% (inactive) | 
64 | CCn1ncc(CNC(=O)C2(C)CC2(Br)Br)c1C (stereo unspecified) | -2.88% (inactive) | 
65 | O=C(Nc1cccc(-c2cccc(Cl)c2)c1)C1CCN(C2CCC2)CC1 |  | 23.1 µM (active)
66 | CCC(=O)N(C)C(c1ccccc1Cl)c1nnnn1-c1c(C)cccc1C (stereo unspecified) |  | 18.4 µM (active)

Row | Compound | activity change, negative = growth inhibition | Potency
67 | COc1ccc(NC(=O)CN2C(=O)C(c3ccccc3)=NC23CCCCCC3)cc1OC |  | 18.4 µM (active)
68 | CN1CCN(Cc2nc3cc(NC(=O)COc4ccc([N+](=O)[O-])cc4)ccc3n2C)CC1 | 17.7% (inactive) | 
69 | COc1ccc(C(C#N)=C2C=CC(=NO)c3ccccc32)cc1 |  | 0.82 µM (active)
70 | O=C(c1cccs1)N1CCN(C(=O)N2CCOCC2)CC1 | 5.43% (inactive) | 
71 | O=[N+]([O-])/C(N=Nc1ccccc1)=N\Nc1ccccc1 | 4.72% (inactive) | 
72 | COc1ccccc1CNC(=O)c1ccc(NC(=O)N2CC(C)Sc3ccccc32)cc1 (stereo unspecified) |  | 23.1 µM (active)
73 | Cc1ccccc1N1CCN(C2CCCN(C(=O)c3ocnc3C)C2)CC1 (stereo unspecified) | -25.4% (inactive) | 
74 | O=c1ccn([C@@H]2O[C@H](CNS(=O)(=O)c3cc4ccccc4s3)[C@@H](O)[C@H]2O)c(=O)[nH]1 | -15.3% (inactive) | 
75 | CCn1c(SCC(=O)NC2CC2)nnc1-c1ccccc1OC | 23.2% (inactive) | 
76 | O=C(Nc1cc(Cl)ccc1N1CCOCC1)c1ccc(N2CCCC2=O)cc1 | -29% (inactive) | 
77 | CS(=O)(=O)N1CCC(C(=O)N2CCN(c3ccccc3)CC2)CC1 | -8.27% (inactive) | 
78 | COc1ccc(-c2ocnc2C(=O)Nc2ccc3c(c2)CCC3)cc1 | -22.7% (inactive) | 
79 | N#Cc1ccc(C(=O)Nc2nc(-c3cccs3)c(C(=O)C(F)(F)F)s2)cc1 |  | 1.3 µM (active)
80 | Nc1ncnc2c1ncn2[C@@H]1O[C@H](C(=O)NS(=O)(=O)c2c(Cl)nc3sccn23)[C@@H](O)[C@H]1O | -0.108% (inactive) | 
81 | Cc1cc(C)n2nc(C(=O)OC(C)C(=O)c3cc(C)c(C)cc3C)nc2n1 (stereo unspecified) | -7.26% (inactive) | 
82 | COc1ccc(NC(=O)CSc2nc(C)cs2)cc1 | -29.3% (inactive) | 
83 | Cc1ccc(S(=O)(=O)N(C)C)cc1NC(=O)COC(=O)C1COc2ccccc2O1 (stereo unspecified) | 0.485% (inactive) | 
84 | CCOC(=O)c1nc(N)sc1C(=O)OCC | -2.51% (inactive) | 
85 | C=CC[C@H](CC(=O)N(CCO)Cc1ccccc1)C(=O)N[C@@H](COC(=O)[C@@H](CC=C)Cc1ccc(F)cc1)Cc1ccccc1 |  | 20.6 µM (active)
86 | O=S(=O)(c1cc(Cl)ccc1Cl)N1CCN(Cc2ccco2)CC1 | -8.69% (inactive) | 
87 | O=C(NC(Cc1ccc(O)cc1)C(=O)O)/C(=C/c1ccccc1)NC(=O)c1ccccc1 (stereo unspecified) | 3.55% (inactive) | 
88 | Clc1ccc(Cc2nnc(-c3cccs3)o2)cc1 | -21.9% (inactive) | 

Row | Compound | activity change, negative = growth inhibition | Potency
89 | O=[N+]([O-])c1cccc(C2=NCCS2)c1 | -20% (inactive) | 
90 | CCCCc1nnc(NC(=O)CSc2nc(C)cc(=O)[nH]2)s1 | -10.6% (inactive) | 
91 | COC(=O)c1ccc(C(=O)OC)c(NC(=S)N2CCN(c3ccc(F)cc3)CC2)c1 | -22.4% (inactive) | 
92 | COc1ccccc1C(=O)Nc1cccc(C(=O)N2CCOCC2)c1 | 3.1% (inactive) | 
93 | O=C(Nc1ccc2c(c1)nc1n2CCCCC1)c1cc(S(=O)(=O)N2CCOCC2)ccc1Cl |  | 14.6 µM (active)
94 | CCOc1ccc(NC(=O)N(CC(C)C)CC(C)C)cc1 | -17.9% (inactive) | 
95 | COc1cccc(NC(=S)NC(=O)c2c(Cl)c(C)nn2C)c1 | -8.21% (inactive) | 
96 | O=c1[nH]c2cccnc2n1-c1ccc([N+](=O)[O-])cc1 | 28.4% (inactive) | 
97 | N/C(=N\OC(=O)CCc1ccccc1)c1cccnc1 | 1.89% (inactive) | 
98 | Cc1cccc(NC(=O)C2CCN(C(=O)NC3CCCCC3)CC2)c1 | -3.04% (inactive) | 
99 | CC(=NCC1CCCO1)c1c(O)[nH]c(=O)[nH]c1=O (stereo unspecified) | -21.1% (inactive) | 
100 | O=C(CCC(=O)OCc1ccc(Cl)cc1)Nc1ccccc1 | -0.379% (inactive) | 
101 | CCOc1ccc(OCC(=O)OC(C)C(=O)NC2CCCCC2C)cc1 (stereo unspecified) | -6.76% (inactive) | 
102 | O=C(Nn1c(-c2ccc(Cl)cc2)nc2ccccc2c1=O)c1cccnc1Cl | 2.46% (inactive) | 
103 | COC(=O)Cc1csc(/N=C/c2c(O)n(-c3cccc(C(F)(F)F)c3)c(=O)c3ccccc23)n1 |  | 16.4 µM (active)
104 | Cc1ccccc1CNC(=O)Cn1c(C)c2cnn(-c3ccccc3)c(=O)c2c1C | -15.3% (inactive) | 
105 | CN(C)c1ccc(C2Nc3ccccc3C(=O)N2NS(=O)(=O)c2ccccc2)cc1 (stereo unspecified) | -1.24% (inactive) | 
106 | CC1(C)Oc2ccc(C(=O)N3CCOCC3)cc2N(CC(=O)Nc2ccccc2)C1=O | -9.51% (inactive) | 
